mcGAS RapidFire: inhibitors of mouse cGAS; recombinant mouse cGAS, cGAMP by RapidFire MS; inhibition, % at 12.5 µM; 130,000 tested, 0.18% active; AID 1259397;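 active = inhibition of cGAS enzyme activity at or above 60%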;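 note: enzyme stimulated by 45 bp dsDNA with ATP and GTP substrates; cGAMP share of summed cGAMP plus half ATP and half GTP signals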
Target sequence (Q8C6L5 whole entry, looked up): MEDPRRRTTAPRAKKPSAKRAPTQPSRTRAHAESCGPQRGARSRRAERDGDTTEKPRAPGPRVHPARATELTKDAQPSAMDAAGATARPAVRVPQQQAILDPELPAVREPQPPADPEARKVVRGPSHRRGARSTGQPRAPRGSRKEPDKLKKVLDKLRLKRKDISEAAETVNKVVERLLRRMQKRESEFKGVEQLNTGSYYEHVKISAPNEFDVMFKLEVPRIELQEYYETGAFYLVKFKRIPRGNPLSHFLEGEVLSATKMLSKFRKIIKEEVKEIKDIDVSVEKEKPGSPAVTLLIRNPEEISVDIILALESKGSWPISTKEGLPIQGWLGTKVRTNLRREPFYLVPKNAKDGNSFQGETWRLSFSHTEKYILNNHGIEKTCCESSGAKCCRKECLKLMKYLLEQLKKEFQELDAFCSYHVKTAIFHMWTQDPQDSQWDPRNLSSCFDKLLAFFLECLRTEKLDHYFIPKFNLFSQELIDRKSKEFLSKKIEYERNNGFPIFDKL
* hit, by the source's call. Many of the other results were omitted from the sample, so hits are more common in it than they were.

SMILES	mcGAS RapidFire
FC(F)(F)CCc1ccnc(N2CCCN3CCC[C@H]3C2)n1	-2
c1ccc2[nH]c(C3CCCNC3)cc2c1 (configuration not stated)	1
O=[N+]([O-])c1ccccc1C=NNP(=S)(c1ccccc1)c1ccccc1	-12
Cc1cccc(Cn2cccc(C(=O)Nc3ncc([N+](=O)[O-])s3)c2=O)c1	-3
Oc1c(Cl)c(Cl)c(Cl)c(Cl)c1Cl	98*
COP(=O)(OC)C(O)(CCc1ccccc1)C[N+](=O)[O-] (configuration not stated)	-4
S=P1(OCC2CCCO2)C2=C(N3CCCC3)CCCC2=NN1c1ccccc1 (configuration not stated)	-3
COc1cc(C2c3c(c4ccccc4oc3=O)OC(=N)C2C#N)cc(OC)c1O (configuration not stated)	-1
CC(CN(C)C)C(C#N)(c1ccccc1)c1ccccc1 (configuration not stated)	-4
Cc1nc2ccc(N)cc2c(=O)n1-c1ccccc1	-4
O=[N+]([O-])c1ccc(O)c([N+](=O)[O-])c1	96*
Cc1cc(Cn2ccsc2=N)c2ncccc2c1	-9
O=C(c1ccco1)N1CCSC12CCNCC2	-2
O=C(NCCCN1CCCC1=O)C(C1CCCC1)N1CCN(C(=O)COc2ccc(Cl)cc2)CC1 (configuration not stated)	-3
